Source: the supplement of paper PMC10849652
About 7,900 targets were measured; listed, in parts, are those with a hit and a random draw of the rest. About 0.6% of all pairs of compound and target were hits.

Assays:
Test in all cases: log2 fold change, soluble protein after heating vs DMSO (PISA); higher = thermal stabilisation; K562 cells, 10 uM, 30 min; active = over 0.2 and 3.5 SD of the protein, either way, in both replicates (recomputed)
[1] = compound: CC1=C(C=C(C=C1)NC(=O)C2=CC(=CC=C2)C(C)(C)C#N)NC3=CC4=C(C=C3)N=CN(C4=O)C
How it was run: (§1)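 Soluble protein was defined as the supernatant after 21,000xg for 90 min. It came from K562 cells at 2×10^6 cells/mL given 10 μM compound for 30 min, heated in aliquots for 3 min across 48°C-58°C, pooled, and extracted in PBS with 0.5% NP-40 at 4°C, and was quantified by TMTpro 16plex LC-MS/MS with equalised channel sums. Thermal stability against control samples, from duplicates, is reported as log2 fold change.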

[2] = compound: CC1=C(C=C(C=C1)NC(=O)C2=CC(=CC=C2)N(C)C)NC(=O)C3=CC=C(C=C3)O
How it was run: as §1

[3] = compound: CC1=CC=C(C=C1)SC2=C3C=C(SC3=CN=C2)C(=O)N
How it was run: as §1

[4] = compound: CC1=NC(=CC=C1)C2=C(N=C(N2)C(C)(C)C)C3=CC4=NC=CN=C4C=C3
How it was run: as §1

Nexturastat A = compound: CCCCN(Cc1ccc(C(=O)NO)cc1)C(=O)Nc1ccccc1 [Nexturastat A]
How it was run: as §1

vemurafenib = compound: CCCS(=O)(=O)Nc1ccc(F)c(C(=O)c2c[nH]c3ncc(-c4ccc(Cl)cc4)cc23)c1F [vemurafenib]
How it was run: as §1

[5] = compound: CCCS(=O)(=O)Nc1ccc(F)c(C(=O)c2c[nH]c3ncc(Cl)cc23)c1F
How it was run: as §1

[6] = compound: CCCc1cc(C)[nH]c(=O)c1CNC(=O)c1cc(-c2ccnc(N3CCN(C)CC3)c2)cc2c1cnn2C(C)C
How it was run: as §1

givinostat = compound: CCN(CC)Cc1ccc2cc(COC(=O)Nc3ccc(C(=O)NO)cc3)ccc2c1 [givinostat]
How it was run: as §1

barasertib = compound: CCN(CCCOc1ccc2c(Nc3cc(CC(=O)Nc4cccc(F)c4)[nH]n3)ncnc2c1)CCOP(=O)(O)O [barasertib]
How it was run: as §1

[7] = compound: CC[C@@H]1C(=O)N(C)c2cnc(Nc3ccc(C(=O)NC4CCN(C)CC4)cc3OC)nc2N1C1CCCC1
How it was run: as §1

volasertib = compound: CC[C@@H]1C(=O)N(C)c2cnc(Nc3ccc(C(=O)N[C@H]4CC[C@H](N5CCN(CC6CC6)CC5)CC4)cc3OC)nc2N1C(C)C [volasertib]
How it was run: as §1

[8] = compound: CC[C@H](C)N1C=C(C2=C(C=C(C=C21)C3=CN=C(C=C3)N4CCNCC4)C(=O)NCC5=C(C=C(NC5=O)C)C)C
How it was run: as §1

epoxomicin = compound: CC[C@H](C)[C@@H](C(=O)N[C@@H]([C@@H](C)O)C(=O)N[C@@H](CC(C)C)C(=O)[C@]1(CO1)C)NC(=O)[C@H]([C@@H](C)CC)N(C)C(=O)C [epoxomicin]
How it was run: as §1

[9] = compound: CCn1c(C(=O)N(C2CC2)C2CC2)cc2c3c(ncn3C)c(Nc3cc(C)n(C)n3)nc21
How it was run: as §1

[10] = compound: CCn1cc(-c2ccnc3[nH]c(-c4cccc(CN(C)C)c4)cc23)c(-c2ccc(NC(=O)N(C)C)cc2)n1
How it was run: as §1

[11] = compound: CN(C)CC(=O)Nc1ccc2[nH]c(=O)c3ccccc3c2c1
How it was run: as §1

rosiglitazone = compound: CN(CCOC1=CC=C(C=C1)C[C@H]2C(=O)NC(=O)S2)C3=CC=CC=N3 (racemic) [rosiglitazone]
How it was run: as §1

[12] = compound: CN1C2=C(C3=C1C(=O)N(N=C3)CC4=CC(=CC=C4)N)SC(=C2)S(=O)C
How it was run: as §1

[13] = compound: CN1CCC(CNc2ccc3ncc(-c4cccc(OC(F)(F)F)c4)n3n2)CC1
How it was run: as §1

Measured: log2 fold change

LDLR (UniProt P01130)
Chain of UniProt P01130 (P01130 whole entry, looked up): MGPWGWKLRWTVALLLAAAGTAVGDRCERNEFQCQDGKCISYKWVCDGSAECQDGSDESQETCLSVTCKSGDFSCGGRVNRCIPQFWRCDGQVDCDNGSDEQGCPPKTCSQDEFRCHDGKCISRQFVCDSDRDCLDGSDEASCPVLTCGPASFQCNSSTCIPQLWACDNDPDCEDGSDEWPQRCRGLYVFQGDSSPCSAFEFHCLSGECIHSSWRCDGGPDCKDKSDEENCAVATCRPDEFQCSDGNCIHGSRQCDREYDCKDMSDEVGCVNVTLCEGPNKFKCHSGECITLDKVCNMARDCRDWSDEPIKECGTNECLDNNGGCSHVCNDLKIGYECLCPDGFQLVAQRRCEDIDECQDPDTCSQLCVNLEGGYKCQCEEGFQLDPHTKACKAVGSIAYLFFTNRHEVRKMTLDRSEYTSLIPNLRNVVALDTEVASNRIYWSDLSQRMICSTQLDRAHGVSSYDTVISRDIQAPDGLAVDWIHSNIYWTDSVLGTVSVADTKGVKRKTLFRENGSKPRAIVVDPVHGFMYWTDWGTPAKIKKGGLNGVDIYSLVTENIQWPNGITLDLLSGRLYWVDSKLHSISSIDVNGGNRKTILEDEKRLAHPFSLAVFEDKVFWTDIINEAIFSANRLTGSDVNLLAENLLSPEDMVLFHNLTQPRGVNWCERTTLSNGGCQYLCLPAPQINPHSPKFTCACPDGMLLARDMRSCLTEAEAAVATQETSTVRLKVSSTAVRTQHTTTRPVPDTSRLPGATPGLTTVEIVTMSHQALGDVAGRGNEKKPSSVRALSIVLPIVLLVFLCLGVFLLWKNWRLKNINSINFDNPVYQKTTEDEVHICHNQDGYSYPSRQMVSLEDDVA
inactive: [1] -0.063 | [2] 0.006 | [3] 0.006 | [4] 0.01 | Nexturastat A 0 | vemurafenib -0.022 | [5] -0.073 | [6] -0.018 | givinostat -0.03 | barasertib 0.019 | [7] -0.135 | volasertib -0.176 | [8] -0.028 | epoxomicin 0.031 | [9] -0.007 | [10] 0.058 | [11] -0.059 | rosiglitazone 0.009 | [12] -0.004 | [13] 0.064

LSR (UniProt Q86X29)
Chain of UniProt Q86X29 (Q86X29 whole entry, looked up): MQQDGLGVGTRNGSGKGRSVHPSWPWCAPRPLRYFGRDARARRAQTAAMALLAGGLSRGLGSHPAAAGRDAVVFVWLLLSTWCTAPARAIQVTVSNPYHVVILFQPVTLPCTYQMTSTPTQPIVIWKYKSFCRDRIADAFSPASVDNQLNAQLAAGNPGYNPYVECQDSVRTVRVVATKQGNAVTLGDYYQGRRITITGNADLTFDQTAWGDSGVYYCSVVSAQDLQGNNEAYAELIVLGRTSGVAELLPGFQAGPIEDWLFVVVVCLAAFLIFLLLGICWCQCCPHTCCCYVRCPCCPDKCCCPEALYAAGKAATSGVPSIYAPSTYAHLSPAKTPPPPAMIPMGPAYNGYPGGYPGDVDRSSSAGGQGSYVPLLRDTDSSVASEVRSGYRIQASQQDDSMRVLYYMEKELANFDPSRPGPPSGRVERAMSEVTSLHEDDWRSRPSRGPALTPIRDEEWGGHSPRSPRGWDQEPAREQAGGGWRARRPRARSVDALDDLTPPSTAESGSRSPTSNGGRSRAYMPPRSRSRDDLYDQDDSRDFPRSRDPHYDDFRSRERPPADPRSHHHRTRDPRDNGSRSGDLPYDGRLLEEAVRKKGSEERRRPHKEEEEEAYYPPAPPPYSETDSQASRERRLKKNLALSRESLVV
active: [13] 0.214
inactive: [1] -0.051 | [2] 0.016 | [3] -0.05 | [4] -0.05 | Nexturastat A -0.074 | vemurafenib -0.028 | [5] -0.061 | [6] -0.019 | givinostat -0.046 | barasertib -0.016 | [7] 0.109 | volasertib 0.068 | [8] -0.02 | epoxomicin -0.021 | [9] -0.013 | [10] 0.011 | [11] -0.033 | rosiglitazone 0.011 | [12] -0.001

LTN1 isoform 3 (UniProt O94822)
Chain of UniProt O94822 (O94822 whole entry, looked up): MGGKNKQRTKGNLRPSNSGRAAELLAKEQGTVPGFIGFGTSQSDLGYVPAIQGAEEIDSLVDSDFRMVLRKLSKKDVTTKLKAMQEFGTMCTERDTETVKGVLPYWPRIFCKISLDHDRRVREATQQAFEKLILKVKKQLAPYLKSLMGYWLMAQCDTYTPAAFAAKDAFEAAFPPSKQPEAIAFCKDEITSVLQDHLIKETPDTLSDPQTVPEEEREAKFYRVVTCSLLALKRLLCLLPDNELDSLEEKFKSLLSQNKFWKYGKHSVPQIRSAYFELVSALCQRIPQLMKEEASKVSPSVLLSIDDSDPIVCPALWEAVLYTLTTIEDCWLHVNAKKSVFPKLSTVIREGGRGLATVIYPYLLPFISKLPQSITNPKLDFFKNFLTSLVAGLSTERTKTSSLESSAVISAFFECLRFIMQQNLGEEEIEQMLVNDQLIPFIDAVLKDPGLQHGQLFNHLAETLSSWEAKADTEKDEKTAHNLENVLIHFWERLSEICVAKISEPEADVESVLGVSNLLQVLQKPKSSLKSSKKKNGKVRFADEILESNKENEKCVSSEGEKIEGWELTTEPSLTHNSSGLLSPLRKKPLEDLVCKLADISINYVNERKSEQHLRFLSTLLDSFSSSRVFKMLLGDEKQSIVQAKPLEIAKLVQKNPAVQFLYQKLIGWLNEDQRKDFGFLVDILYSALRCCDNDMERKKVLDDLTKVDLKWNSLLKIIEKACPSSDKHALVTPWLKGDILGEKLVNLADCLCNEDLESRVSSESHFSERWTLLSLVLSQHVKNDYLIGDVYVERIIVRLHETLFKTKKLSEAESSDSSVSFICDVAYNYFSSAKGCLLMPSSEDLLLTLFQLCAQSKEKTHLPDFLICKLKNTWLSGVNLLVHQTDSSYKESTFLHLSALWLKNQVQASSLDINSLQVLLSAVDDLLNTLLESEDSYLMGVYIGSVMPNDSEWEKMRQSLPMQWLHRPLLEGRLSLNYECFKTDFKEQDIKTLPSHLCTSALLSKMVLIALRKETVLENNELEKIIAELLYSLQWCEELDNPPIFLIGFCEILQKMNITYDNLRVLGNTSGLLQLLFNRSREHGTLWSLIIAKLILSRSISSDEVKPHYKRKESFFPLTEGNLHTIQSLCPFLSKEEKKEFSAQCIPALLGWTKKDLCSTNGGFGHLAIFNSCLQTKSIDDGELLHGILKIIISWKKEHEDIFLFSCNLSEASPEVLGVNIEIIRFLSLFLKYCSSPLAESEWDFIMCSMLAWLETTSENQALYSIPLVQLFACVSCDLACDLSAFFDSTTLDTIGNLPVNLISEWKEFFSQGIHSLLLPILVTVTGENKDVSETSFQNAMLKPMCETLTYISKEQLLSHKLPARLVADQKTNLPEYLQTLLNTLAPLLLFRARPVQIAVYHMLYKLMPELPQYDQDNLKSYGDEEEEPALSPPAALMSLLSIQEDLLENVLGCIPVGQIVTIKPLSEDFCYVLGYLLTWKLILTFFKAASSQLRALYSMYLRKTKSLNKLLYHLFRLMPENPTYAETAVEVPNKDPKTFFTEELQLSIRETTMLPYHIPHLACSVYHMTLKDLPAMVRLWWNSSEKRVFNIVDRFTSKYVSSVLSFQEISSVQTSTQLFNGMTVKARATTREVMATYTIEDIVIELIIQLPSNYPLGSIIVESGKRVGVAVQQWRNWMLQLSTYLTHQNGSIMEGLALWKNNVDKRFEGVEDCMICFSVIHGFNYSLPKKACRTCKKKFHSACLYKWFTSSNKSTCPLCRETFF
inactive: [1] -0.013 | [2] -0.031 | [3] -0.008 | [4] -0.006 | Nexturastat A 0.104 | vemurafenib 0.039 | [5] 0.058 | [6] 0.017 | givinostat 0.065 | barasertib 0.042 | [7] -0.16 | [8] 0.079 | epoxomicin -0.012 | [9] -0.075 | [10] -0.019 | [11] 0.043 | rosiglitazone 0.05 | [12] 0.06
active: volasertib -0.459 | [13] -0.498

MAGI1 (UniProt Q96QZ7)
inactive: [1] 0.041 | [2] 0.041 | [3] -0.027 | [4] -0.023 | Nexturastat A 0.074 | vemurafenib 0.018 | [5] -0.009 | [6] -0.026 | givinostat -0.013 | barasertib -0.008 | [7] 0.041 | volasertib 0.031 | [8] 0.026 | epoxomicin -0.045 | [9] 0.005 | [10] 0.012 | [11] -0.041 | rosiglitazone 0.016 | [12] 0.014 | [13] -0.011

LMF2 (UniProt Q9BU23)
active: volasertib -0.332
inactive: [1] 0.009 | [2] -0.07 | [3] 0.025 | [4] -0.078 | Nexturastat A -0.022 | vemurafenib 0.067 | [5] -0.022 | [6] 0.016 | givinostat 0.033 | barasertib -0.002 | [7] -0.109 | [8] -0.027 | epoxomicin 0 | [9] -0.053 | [10] 0.12 | [11] -0.017 | rosiglitazone 0.039 | [12] -0.007 | [13] -0.035

KIF13A isoform 4 (UniProt Q9H1H9)
Chain of UniProt Q9H1H9 (Q9H1H9 whole entry, looked up): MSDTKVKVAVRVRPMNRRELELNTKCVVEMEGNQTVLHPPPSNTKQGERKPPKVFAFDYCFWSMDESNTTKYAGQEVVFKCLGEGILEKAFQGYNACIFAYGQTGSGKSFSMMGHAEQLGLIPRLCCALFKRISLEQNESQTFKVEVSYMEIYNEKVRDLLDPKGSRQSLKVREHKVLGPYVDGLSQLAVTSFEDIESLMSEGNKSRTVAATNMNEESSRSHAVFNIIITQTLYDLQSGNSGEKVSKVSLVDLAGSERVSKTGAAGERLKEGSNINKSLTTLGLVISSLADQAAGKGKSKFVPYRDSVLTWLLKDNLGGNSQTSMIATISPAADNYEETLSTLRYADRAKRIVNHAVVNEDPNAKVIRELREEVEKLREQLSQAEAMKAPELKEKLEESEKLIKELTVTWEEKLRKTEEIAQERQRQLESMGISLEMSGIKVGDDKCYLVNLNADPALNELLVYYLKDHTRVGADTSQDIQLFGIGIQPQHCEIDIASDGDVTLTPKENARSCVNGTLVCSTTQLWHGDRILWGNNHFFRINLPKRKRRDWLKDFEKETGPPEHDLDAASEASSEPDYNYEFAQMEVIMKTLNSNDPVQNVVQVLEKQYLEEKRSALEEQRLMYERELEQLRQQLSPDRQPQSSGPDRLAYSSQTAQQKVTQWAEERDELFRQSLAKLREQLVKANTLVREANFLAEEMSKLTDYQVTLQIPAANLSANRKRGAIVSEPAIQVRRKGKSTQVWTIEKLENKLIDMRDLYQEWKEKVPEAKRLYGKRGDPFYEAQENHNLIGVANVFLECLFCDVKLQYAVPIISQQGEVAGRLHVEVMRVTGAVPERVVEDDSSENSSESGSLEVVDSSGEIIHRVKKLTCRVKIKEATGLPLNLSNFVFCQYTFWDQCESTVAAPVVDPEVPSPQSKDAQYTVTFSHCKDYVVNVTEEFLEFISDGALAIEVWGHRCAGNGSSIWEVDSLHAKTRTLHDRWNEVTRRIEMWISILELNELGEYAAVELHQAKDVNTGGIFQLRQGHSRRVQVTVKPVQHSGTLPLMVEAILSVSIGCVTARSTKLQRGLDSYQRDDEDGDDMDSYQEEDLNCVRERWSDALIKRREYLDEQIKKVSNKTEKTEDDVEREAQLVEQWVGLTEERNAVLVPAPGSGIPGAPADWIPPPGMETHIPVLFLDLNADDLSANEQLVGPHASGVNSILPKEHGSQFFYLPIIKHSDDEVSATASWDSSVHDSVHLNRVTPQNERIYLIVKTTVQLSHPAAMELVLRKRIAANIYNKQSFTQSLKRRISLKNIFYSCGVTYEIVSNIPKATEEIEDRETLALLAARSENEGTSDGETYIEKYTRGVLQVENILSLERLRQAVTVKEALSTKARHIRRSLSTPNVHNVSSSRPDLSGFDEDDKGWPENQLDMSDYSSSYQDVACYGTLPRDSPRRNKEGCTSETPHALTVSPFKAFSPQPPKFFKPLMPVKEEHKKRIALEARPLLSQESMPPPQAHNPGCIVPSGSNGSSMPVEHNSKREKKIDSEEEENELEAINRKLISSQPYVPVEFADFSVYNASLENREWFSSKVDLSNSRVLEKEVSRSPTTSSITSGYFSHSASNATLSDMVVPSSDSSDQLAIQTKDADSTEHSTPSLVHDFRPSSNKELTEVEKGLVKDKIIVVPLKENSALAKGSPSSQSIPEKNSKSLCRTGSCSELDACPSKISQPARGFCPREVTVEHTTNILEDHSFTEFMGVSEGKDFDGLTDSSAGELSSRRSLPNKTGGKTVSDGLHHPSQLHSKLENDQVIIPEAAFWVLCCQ
inactive: [1] 0.035

KIF13A (UniProt Q9H1H9)
inactive: [1] -0.005 | [2] 0.021 | [3] -0.005 | [4] -0.004 | Nexturastat A 0.018 | vemurafenib -0.045 | [5] 0.04 | [6] -0.005 | givinostat -0.021 | barasertib -0.009 | [7] 0.007 | volasertib -0.041 | [8] -0.003 | epoxomicin 0.004 | [9] -0.05 | [10] -0.068 | [11] -0.026 | rosiglitazone 0.068 | [12] -0.012 | [13] 0.039

MAP4 (UniProt E7EVA0)
inactive: [1] 0 | [2] 0.008 | [3] -0.03 | [4] -0.061 | Nexturastat A 0.161 | vemurafenib -0.046 | [5] -0.002 | [6] 0.024 | givinostat 0.091 | barasertib 0.061 | [7] 0.079 | volasertib 0.246 | [8] 0.036 | epoxomicin -0.113 | [9] -0.004 | [10] 0.068 | [11] -0.021 | rosiglitazone -0.206 | [12] 0.131 | [13] 0.152

KIF3A (UniProt Q9Y496)
inactive: [1] -0.041 | [2] -0.013 | [3] -0.076 | [4] 0 | Nexturastat A 0.029 | vemurafenib -0.002 | [5] 0.062 | [6] 0.045 | givinostat 0.074 | barasertib -0.041 | [7] 0.036 | volasertib -0.039 | [8] -0.187 | epoxomicin 0.068 | [9] -0.004 | [10] -0.093 | [11] 0.032 | rosiglitazone 0.174 | [12] -0.023 | [13] -0.162

KDM1A isoform 2 (UniProt O60341)
inactive: [1] -0.029 | [2] 0.058 | [3] 0.01 | [4] 0.002 | Nexturastat A 0.023 | vemurafenib -0.02 | [5] 0.033 | [6] 0.046 | givinostat 0.101 | barasertib 0.013 | [7] 0.135 | volasertib -0.028 | [8] 0.06 | epoxomicin 0.101 | [9] -0.053 | [10] -0.111 | [11] 0.006 | rosiglitazone 0.099 | [12] -0.001 | [13] -0.091

IPO11 isoform 2 (UniProt Q9UI26)
active: volasertib -0.3
inactive: [1] 0.028 | [2] 0.004 | [3] 0.024 | [4] 0.047 | Nexturastat A -0.002 | vemurafenib 0.052 | [5] 0.082 | [6] -0.031 | givinostat -0.031 | barasertib 0.014 | [7] -0.104 | [8] -0.004 | epoxomicin 0.066 | [9] -0.01 | [10] -0.068 | [11] 0.028 | rosiglitazone -0.002 | [12] -0.082 | [13] -0.016

MDC1 (UniProt Q14676)
active: [12] 0.527
inactive: [1] -0.019 | [2] -0.037 | [3] -0.013 | [4] -0.076 | Nexturastat A 0.048 | vemurafenib -0.037 | [5] -0.008 | [6] 0.074 | givinostat 0.055 | barasertib -0.074 | [7] 0 | volasertib -0.074 | [8] -0.028 | epoxomicin 0.039 | [9] -0.03 | [10] 0.384 | [11] 0.015 | rosiglitazone 0.019 | [13] 0.069

MCL1 (UniProt Q07820)
inactive: [1] -0.022 | [2] -0.047 | [3] 0.048 | [4] 0.048 | Nexturastat A 0.08 | vemurafenib -0.057 | [5] -0.164 | [6] 0.084 | givinostat 0.075 | barasertib -0.027 | [7] -0.03 | volasertib -0.038 | [8] -0.033 | epoxomicin 0.308 | [9] 0.213 | [10] -0.032 | [11] 0.052 | rosiglitazone 0.019 | [12] -0.035 | [13] -0.209

MAP4 (UniProt P27816)
inactive: [1] -0.006 | [2] 0.007 | [3] -0.018 | [4] -0.01 | Nexturastat A 0.003 | vemurafenib -0.018 | [5] -0.007 | [6] 0.002 | givinostat -0.004 | barasertib -0.046 | [7] 0.011 | volasertib 0.049 | [8] -0.041 | epoxomicin -0.003 | [9] 0.018 | [10] -0.002 | [11] -0.03 | rosiglitazone -0.021 | [12] -0.004 | [13] 0.037

KNTC1 (UniProt P50748)
active: volasertib -0.504
inactive: [1] -0.027 | [2] -0.003 | [3] -0.021 | [4] 0.026 | Nexturastat A 0.034 | vemurafenib 0.042 | [5] 0.036 | [6] 0.092 | givinostat 0.082 | barasertib 0.035 | [7] -0.255 | [8] 0.022 | epoxomicin 0.016 | [9] -0.015 | [10] -0.007 | [11] 0.037 | rosiglitazone 0.044 | [12] 0.027 | [13] -0.219

LEMD3 (UniProt Q9Y2U8)
inactive: [1] -0.066 | [2] -0.071 | [3] -0.005 | [4] -0.017 | Nexturastat A 0.026 | vemurafenib 0.056 | [5] 0.005 | [6] 0.054 | givinostat 0.077 | barasertib 0.023 | [7] -0.096 | [8] -0.063 | epoxomicin 0.095 | [9] -0.076 | [10] 0.003 | [11] 0.123 | rosiglitazone -0.03 | [12] -0.016 | [13] -0.081
active: volasertib -0.324

MICU2 (UniProt Q8IYU8)
active: [13] -0.309
inactive: [1] 0.022 | [2] 0.067 | [3] 0.091 | [4] 0.05 | Nexturastat A 0.198 | vemurafenib 0.053 | [5] 0.183 | [6] 0.042 | givinostat -0.009 | barasertib 0.079 | [7] -0.135 | volasertib -0.118 | [8] 0 | epoxomicin 0.067 | [9] 0.005 | [10] -0.046 | [11] 0.007 | rosiglitazone -0.017 | [12] 0.097
